Experimental data from PubChem BioAssay AID817 (Emory University Molecular Libraries Screening Center, 2007).
Screen size: about 140,000 compounds; about 300 (0.21%) were called active.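 How the source made its calls: active means z-score above 3 at both the 24 hr and the 30 hr optical density reads; inactive means the rest, inconclusive results apart.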 Shown is part of a subset that was picked to be rich in actives.

Experiment: restorers of sdo1-deficient yeast growth – S. cerevisiae, bone marrow failure model, primary screen (AID 817);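 further: z-score against mean and SD of all compound wells on the same plate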
Conditions: S. cerevisiae sdo1-depleted JHY4D growth rescue, at 10 µM, stronger effect = higher value, pdr5 snq2 efflux-pump mutant strain
[1] = OD600, measured here: growth rescue at 24 h

SMILES | z-score (OD600 30 h) | z-score [1]
C[C@@H]1NC(=O)c2cc([N+](=O)[O-])cc(F)c2NCCC[C@@H](C(N)=O)NC(=O)[C@H](CC(N)=O)NC1=O | 0.86 (inactive) | 0.49
COc1ccccc1N1CCN(C(=O)C(=O)N/N=C/c2ccccc2F)CC1 | 1.25 (inactive) | 0.28
COc1ccc(C)cc1Nc1nc(-c2c(C)[nH]c3ccccc23)cs1 | -0.39 (inactive) | -0.09
O=C(CCN1C(=O)c2ccccc2C1=O)C1=NN[C@@H]2C(=O)N(c3ccc(F)cc3)C(=O)[C@H]12 | 0.12 (inactive) | -0.42
CS(=O)(=O)N(Cc1ccccc1)c1ccc(C(=O)NN=C2CCCCCC2)cc1 | -0.22 (inactive) | -0.83
Cc1cccc(N=C2NN=C(c3c[nH]c4ccccc34)CS2)c1 | -1 (inactive) | -0.78
O=C(NCc1cccs1)C(=O)NCC1OCCCN1S(=O)(=O)c1ccc(F)cc1 (centres undefined) | -0.71 (inactive) | -1.35
O=C(/C=C/c1ccccc1[N+](=O)[O-])NCC1CCCO1 (centres undefined) | 1.67 (inactive) | 2.05
O=C(Nn1c(-c2ccc(Cl)cc2)nc2ccccc2c1=O)c1cccnc1Cl | 0.6 (inactive) | 0.56
COc1ccc(-c2noc(-c3cccc(OC)c3OC)n2)cc1OC | 0.11 (inactive) | 0.39
CCOc1ccccc1C1CC(c2cccc(NS(C)(=O)=O)c2)=NN1C(=O)c1ccccc1 (centres undefined) | -0.43 (inactive) | -0.52
CCCC1OC23CCCCC2C(C#N)(C#N)C1(C#N)C(=N)O3 (centres undefined) | 0.28 (inactive) | 0.9
O=C(/C=C/c1ccc(F)cc1)Nc1cccc(S(=O)(=O)Nc2cccc(C(F)(F)F)c2)c1 | -0.39 (inactive) | -0.2
Cn1cccc1/C=C1\SC(=S)N(NC(=O)c2ccc(Cl)cc2)C1=O | -1.05 (inactive) | -0.65
O=C(O)c1ccc(N=NN2CCOCC2)cc1 | -0.02 (inactive) | -0.59
COc1ccc2c(CN3CCN(S(=O)(=O)c4cccs4)CC3)cc(=O)oc2c1 | -1.29 (inactive) | -1.27
Cc1ccc(Nc2cc(C)nc3c(C)ccc([N+](=O)[O-])c23)cc1 | -2.1 (inactive) | -1.28
COC(=O)c1c(NC(=O)CN2C(=O)NC(CCc3ccccc3)C2=O)sc2c1CCCCC2 (centres undefined) | 0.43 (inactive) | 0.79
O=C(Nc1ccccc1Cl)c1ccccc1S(=O)(=O)c1ccccc1[N+](=O)[O-] | 0.14 (inactive) | 0.15
Cc1[nH]c2ccccc2c1/C=N/NC(=O)CNC(=O)c1ccc2c(c1)OCO2 | 1.92 (inactive) | 3.35
COC(=O)Cc1ccc(OCC(=O)Nc2ccc(OC(F)(F)F)cc2)cc1 | 0.38 (inactive) | 0.19
CCc1nnc(NC(=O)[C@@H](NC(=O)c2cccc(C)c2)C(C)C)s1 | 0.02 (inactive) | -0.75
Cc1cc(C(=O)NNC(=S)NC(C)c2ccccc2)cs1 (centres undefined) | 0.17 (inactive) | -0.18
COc1ccc(/C(C)=N/Nc2cc(C(F)(F)F)ccc2Cl)c(OC)c1 | -0.18 (inactive) | -0.33
O=C(COC(=O)c1cc(=O)[nH]c2ccccc12)Nc1nc(-c2cccc(Br)c2)cs1 | -0.47 (inactive) | -0.07
O=[N+]([O-])c1cccc(S(=O)(=O)N2CCCCCC2)c1 | 0.38 (inactive) | -0.08

SMILES | z-score (OD600 30 h) | z-score [1]
Cc1c(C(=O)NCCCc2ccccc2)cccc1[N+](=O)[O-] | -0.72 (inactive) | -1.83
CSCC[C@H](NC(=O)OC(C)(C)C)C(=O)N/N=C/c1cc2ccc(C)cc2nc1Cl | -1.17 (inactive) | -0.96
O=C(c1ccc(S(=O)(=O)c2ccccc2)cc1)N1CCCCCC1 | 1.85 (inactive) | 2.69
C=CCN1C(=O)C(Cc2ccc(OCC)cc2)SC1=Nc1ccc(C(=O)O)cc1 (centres undefined) | -0.13 (inactive) | -0.75
CC(C)NC(=S)N1CCN(C(c2ccccc2)c2ccccc2)CC1 | -1.16 (inactive) | -1.01
CC(NC(=O)COC(=O)C1CCN(S(=O)(=O)c2ccccc2C(F)(F)F)CC1)c1ccccc1 (centres undefined) | 1.2 (inactive) | 1.46
COCCn1c(=NC(=O)c2ccccc2[N+](=O)[O-])sc2cc(S(C)(=O)=O)ccc21 | -0.84 (inactive) | -0.91
CCN(CC)c1ccc(C(=O)N/N=C(\C)c2cccc(OC)c2)cc1 | 0.86 (inactive) | 0.18
CCOc1ccc(NC(=S)N2CCC(N(C)CC3CCCO3)CC2)cc1 (centres undefined) | 0.68 (inactive) | 1.31
Cc1ccc(C)c(OCC(=O)N2CCN(C(=O)c3ccco3)CC2)c1 | 2.17 (inactive) | 2
CC(C)CC(CO)N1CCN(C(=O)c2ccc(Cl)cc2Cl)CCC1=O (centres undefined) | 0.36 (inactive) | -0.56
CC1(C)C=C2[C@H]3CC[C@@H]4[C@@]5(C)CCC(=O)C(C)(C)[C@@H]5CC[C@@]4(C)[C@]3(C)CC[C@@]2(C(=O)O)CC1 | -0.02 (inactive) | -0.53
CCN(C(=O)COc1cccnc1[N+](=O)[O-])C1CCS(=O)(=O)C1 (centres undefined) | 0.14 (inactive) | 0.45
COc1cccc(NC(=O)C(Sc2nc3ccccc3c(=O)n2CC(C)C)c2ccccc2)c1 (centres undefined) | -1.02 (inactive) | -0.31
O=C(OCC(=O)c1c[nH]c2ccccc12)c1cccc(O)c1 | 0 (inactive) | 0
Cc1nc2scc(-c3cccs3)c2c(=O)n1N | 0.14 (inactive) | -0.79
CC(NC(=S)Nc1ccccc1)C1COc2ccccc2O1 (centres undefined) | -0.7 (inactive) | 0.37
Cc1cc(OCCN2CCCC2)cc(C(C)C)c1 | -1.32 (inactive) | -1.82
COC(=O)c1sccc1NC(=O)COc1ccc(Cl)cc1 | -0.81 (inactive) | 0.03
COc1cc(/C=C/CO)cc(OC)c1O[C@@H]1O[C@H](CO)[C@@H](O)[C@H](O)[C@H]1O | 0.24 (inactive) | 0.99
O=C(Cc1cccc2ccccc12)NCCC1=CCCCC1 | -0.77 (inactive) | -0.75
CCc1ccc(C2N3CC4([N+](=O)[O-])CN2CC([N+](=O)[O-])(C3)C4(C)C)cc1 (centres undefined) | 1.48 (inactive) | 1.35
Cc1cccc(C(=O)c2cccc(C)c2)c1 | -0.29 (inactive) | -0.6
COc1ccc(-c2nnco2)cc1OC | 12.4 (active) | 7.83
c1ccc(C2CNCc3c2ccc2ccccc32)cc1 (centres undefined) | -0.88 (inactive) | -1.37
CCOc1ccc2c(=O)c(-c3ccc4c(c3)OCCCO4)c(C)oc2c1 | 0.07 (inactive) | -0.34
